G9a inh: G9a (human) methyltransferase inhibition | AID 504332 | hit rate 8.8% among 350,000 | Potency, µM (highest dose often 102 µM), for the others: top-dose activity, negative = inhibition, usual class: inhibitors | G9a H3K9 monomethylation, AlphaScreen, 2 h | Q96KQ7; note: potency is the fitted concentration of half-maximal effect; nearly all actives have a fitted effect of over 75% in size
Target sequence (Q96KQ7 913-1193 limits assumed): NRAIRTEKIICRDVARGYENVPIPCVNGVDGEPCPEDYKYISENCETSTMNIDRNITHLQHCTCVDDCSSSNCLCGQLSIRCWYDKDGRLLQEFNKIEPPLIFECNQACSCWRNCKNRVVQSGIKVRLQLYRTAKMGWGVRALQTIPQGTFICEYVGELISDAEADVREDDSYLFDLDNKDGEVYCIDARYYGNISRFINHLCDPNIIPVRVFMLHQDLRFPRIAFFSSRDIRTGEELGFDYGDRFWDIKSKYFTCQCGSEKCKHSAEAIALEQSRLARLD
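G9a (20 nM) was preincubated 15 min with compound, then reacted 2 h at room temperature with 500 nM biotin-H3K9 peptide and 20 µM SAM. Monomethyl-H3K9 detected by AlphaScreen using anti-H3K9me1 antibody.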
Tau fibril FP: inhibitors of human tau fibril formation; P10636; K18 P301L tau heparin fibrillization, Alexa594 FP, 6 h; Potency, µM (top dose mostly 57.7 µM), inactives show at the highest dose activity, negative = inhibition, most hits filed as inhibitors; hit rate 0.39% among 280,000; note: potency is the fitted concentration of half-maximal effect; nearly all actives have a fitted effect of over 55% in size
Target sequence (P10636 561-689 P618L limits assumed): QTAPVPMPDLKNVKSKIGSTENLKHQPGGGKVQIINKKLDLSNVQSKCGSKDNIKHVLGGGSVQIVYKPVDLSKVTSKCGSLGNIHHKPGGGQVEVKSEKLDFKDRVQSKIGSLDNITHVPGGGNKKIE
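Human tau K18 […] P301L fragment, 15 uM unlabeled plus 0.24 uM Alexa 594-labeled tau (final), with compound and 20 uM heparin in 100 mM sodium acetate pH 7; 6 hr at 37 C, then Alexa 594 FP read.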
Coupling enz: coupling enzyme interference in Giardia aldolase counter-screen; coupling enzyme system counterscreen, AmpLite Red fluorescence; hit rate 0.67% among 290,000; activity change, negative = inhibition, % at 58.2 µM, hits read low; AID 2472; in the data active = activity change below about -30%
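Compounds tested against the coupling enzymes alone at 57.5 uM final; readout was AmpLite Red fluorescence (525/598 nm) after 20 min at RT.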
Sfp PPTase inh: Sfp phosphopantetheinyl transferase inhibition; hit rate 3.5% among 310,000; AID 1490; Potency, µM, for the others: largest response in the series, negative = inhibition, usual class: inhibitors; Biochemical Sfp PPTase activity, qHTS; Q9F4F7;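 note: the enzyme is Sfp with the accession as filed and its product quenches rhodamine fluorescence; potency is the fitted concentration of half-maximal effect; 0% = enzyme reaction without inhibitor and -100% = no enzyme wells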
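Fluorescence-quenching assay: 15 nM Sfp-PPTase preincubated 15 min at room temperature with compound, then 5 uM rhodamine-CoA and 12.5 uM BHQ-2-labelled YbbR peptide added. Fluorescence (ex 525/em 598 nm) read at start and after 30 min; difference gives rate.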
Tau ThT inhib: inhibitors of human tau fibril formation, thioflavin T binding; recombinant tau K18 P301L, heparin-induced fibrillization, ThT fluorescence; Potency, µM (doses to about 57.4 µM), inactives show top-dose activity, negative = inhibition, actives largely listed as inhibitors; hit rate 2.1% among 270,000; AID 1460; note: potency is the fitted concentration of half-maximal effect; nearly all actives have a fitted effect of over 55% in size
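Using a mix of unlabeled (15 uM) and Alexa 594-labeled (0.24 uM) tau K18 P301L, heparin-triggered fibrillization over 6 hr at 37 C was scored by ThT fluorescence.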
Tau fluor cs: counter-screen for tau fibril formation inhibitors; tau K18 P301L (four-repeat tau fragment) Alexa594 fluorescence, heparin fibrillization; Potency, µM (titrated, usually from 57.7 µM), for the others: top-dose activity change, negative = decrease; hit rate 0.93% among 280,000; AID 1463; note: potency is the fitted concentration of half-maximal effect; nearly all actives have a fitted effect of over 55% in size
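Human K18 P301L tau (15 uM unlabeled plus 0.24 uM Alexa 594-labeled, final) in 100 mM sodium acetate pH 7 was mixed with compound and 20 uM heparin and incubated 6 hr at 37 C.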
* marks the source's active call; other numbers are inactive results; ? = inconclusive; nt = not tested or not shown; [ ] = dose if it differs, or a comment. The list is not random: actives were taken first. Their share in the collection is about 11%. Unless noted, calls come from the whole dose curve; as a rule, active = well fitted curve in the direction sought with a large enough effect; inconclusive = small, poorly fitted or top-dose-only effect, or another doubt; inactive = no such curve, though single readings can be large; an effect the other way counts as inactive or inconclusive. Unless noted, % is set by controls: 0 for no effect and ±100 for the full control effect.

SMILES	G9a inh	Tau fibril FP	Coupling enz	Sfp PPTase inh	Tau ThT inhib	Tau fluor cs
COc1ccc(Cn2c(SCc3cc(C)ccc3C)nc3cc(OC)c(OC)cc3c2=N)cc1	?	0%	-3	3.2µM*	?	-28%
COc1cc(/C=N/NC(=O)c2cc(-c3ccccc3)sc2N)cc(OC)c1OC	?	?	1	3%	nt	13µM*[quencher]
NC(=O)c1ccc(NC(=O)Cc2ccc(S(=O)(=O)N3CCCCC3)cc2)cc1	15%[12.7 µM]	nt	nt	nt	nt	nt
COc1cc(/C=N/NS(=O)(=O)c2ccc(C)c([N+](=O)[O-])c2)ccc1O	?	-4%	2	-27%	?	-19%
CCCCNC(=S)N1CCn2cccc2C1c1ccccc1 (centres undefined)	56µM*	-10%	-1	7%	-16%	?
O=C(CSc1nc2ccccc2c(=O)n1-c1ccc(F)cc1F)c1c[nH]c2ccccc12	-13%[59 µM]	28µM*	1	5%	?	?
COC(=O)C1(C)NC(=O)c2ccccc2N1 (centres undefined)	25%[59 µM]	-4%	6	15%	-11%	2%
CCCCCCC(=O)Nc1ccc2nc3c(=O)n(C)c(=O)n(C)c3nc2c1C	-6%[59 µM]	-5%	nt	nt	?	-14%
Cc1cccc(NC(=O)C2CCN(S(=O)(=O)c3ccc4c(c3)CCCC(=O)N4)CC2)c1	-18%[59 µM]	-9%	nt	nt	-3%	-14%
CC(C)N(CC#CCC(O)(c1ccccc1)C1CCCC1)CCO (centres undefined)	3.2µM*	-5%	3	20µM*	-4%	-8%
O=C1NC(=S)N/C1=C/c1cccc2ccccc12	-3%	nt	1	3%	nt	nt
Cc1ccn(Cc2n[nH]c(=S)n2Cc2ccccc2)n1	3.2µM*	-14%	1	11%	-12%	-10%
CC(C)(C)c1ccc(OCC(O)CSc2ncn[nH]2)cc1 (centres undefined)	8.9µM*	6%	1	-13%	-17%	-8%
C/C(CC1CC2=C(CC1(C)C)C(C)(C)CCC2)=N\NC(N)=S (centres undefined)	32µM*	-2%	-6	?	-19%	-12%
COCc1cc(C)nc(N2CCN(Cc3ccccc3)CC2)c1C#N	50µM*	10%	1	-3%	-11%	-12%
O=C(Cc1c[nH]c2ccccc12)OCC(=O)c1ccccc1	-3%	2%	nt	13%	?	-29%
COc1ccc(-c2cc(=O)[nH][nH]2)cc1	?	?	-5	-11%	2.2µM*	-27%
O=Cc1ccc2ccc3cccnc3c2n1	?	nt	-18	-26%	nt	nt
COc1ccc(-n2nnnc2CNC(=O)c2ccc(S(=O)(=O)N3CCOCC3)cc2)cc1	-7%[0.501 µM]	nt	nt	nt	nt	nt
O=C(O)c1ccc2c(c1)-c1nc3ccccc3n1C2=O	40µM*	-6%	2	?	-2%	-8%
COc1ccc(Nc2nc(N/N=C/c3ccc(N(C)C)cc3)nc(C)c2[N+](=O)[O-])cc1	5µM*	9%	2	1%	3.2µM*	11µM*[quencher]
CC(=O)c1ccc(-c2ccc(C3C4C=CCCC4(C)C(=O)N3Cc3ccccc3)c(F)c2)cc1 (centres undefined)	nt	nt	-5	?	nt	nt
Cc1ccc(NC(=O)C2CCC(CNS(=O)(=O)c3cccs3)CC2)cc1C (centres undefined)	7%[59 µM]	-2%	nt	nt	-2%	-1%
O=C(Nc1sc(-c2ccccc2)cc1C(=O)O)c1ccccc1	24%[59 µM]	-8%	-3	-11%	13µM*	?
Cc1cccc(NC(=O)/C(C#N)=C\c2cn(CC(=O)O)c3ccccc23)c1	40µM*	-5%	0	10%	4%	-2%
SMILES	G9a inh	Tau fibril FP	Coupling enz	Sfp PPTase inh	Tau ThT inhib	Tau fluor cs
Cc1ccc(CNC(=O)COCc2cc(-c3cccs3)on2)cc1	-4%[59 µM]	0%	nt	nt	-7%	-13%
CCOC(=O)CSc1nc2sccc2c(=O)[nH]1	8%[59 µM]	?	3	15%	-8%	-4%
Cc1[nH]n(-c2ccccc2)c(=O)c1C(=O)c1ccccc1	?	-8%	-6	17%	-1%	1%
COC(=O)c1ccc(N=NN2CCCCCC2)cc1	13%	7%	2	-2%	?	-26%
O=C(Nc1ccc(Cl)cc1)[C@@H]1[C@@H]2C(=O)N(c3ccc(Cl)cc3)C(=O)[C@@H]2[C@H]2C=CC=NN21	?	-4%	1	45µM*	?	-22%
OCCN1CCN(CCC=C2c3ccccc3Sc3ccc(Cl)cc32)CC1	?	nt	-3	1%	nt	nt
COc1cccc(C(=O)Nc2cc(Cl)c(O)c(Cl)c2)c1	45µM*	9%	-5	8%	?	-24%
CCCCn1c(N)c(N(CCOC)C(=O)C2CC(=O)N(c3cccc(SC)c3)C2)c(=O)[nH]c1=O (centres undefined)	-5%	nt	nt	nt	nt	nt
CCn1c(=O)c2sccc2n2c(CCC(=O)N3CCN(c4ccc(C(C)=O)cc4)CC3)nnc12	-4%[59 µM]	8%	nt	nt	-12%	-4%
Cc1ccc2c(=O)c(C(=O)c3ccc(F)cc3)cn(CC(=O)NCc3ccccc3)c2n1	-12%[59 µM]	-12%	nt	nt	5%	-3%
CC(=O)OC[C@H]1O[C@@H](O/N=C(\C)CCN2CCCCc3nc(C)c(C)cc32)[C@H](OC(C)=O)[C@@H](OC(C)=O)[C@H]1OC(C)=O	nt	-4%[11.6 µM]	2	12%	1%[11.5 µM]	-1%[11.6 µM]
O=C(C1CCN(Cc2ccc(Cl)cc2)CC1)N1CCN(C(c2ccccc2)c2ccccc2)CC1	20µM*	5%	1	45µM*	?	-2%
O=C(Nn1c(O)c(C=C2N=c3ccccc3=N2)sc1=S)c1ccccc1Cl	?	?	-3	-13%	11µM*	18µM*[quencher]
COc1ccc(CCNC(=O)CCc2c(C)c3cc4c(C)c(C)oc4cc3oc2=O)cc1OC	-23%[59 µM]	8%	nt	nt	?	5%
CCC(=O)NC(NC(=S)Nc1ccc(S(N)(=O)=O)cc1)C(Cl)(Cl)Cl (centres undefined)	8.9µM*	-9%	2	-8%	-3%	-8%
Cc1ccc(S(=O)(=O)/N=C2\C=C(Nc3cccc(C(=O)O)c3)C(=O)c3ccccc32)cc1	10µM*	nt	-47*	-23%	nt	nt
CC(c1ccco1)N(C(=O)c1ccccc1NS(=O)(=O)c1cccc([N+](=O)[O-])c1)c1ccccn1 (centres undefined)	79µM*	-3%	8	?	?	-10%
COCCn1c(C)cc(O)c(C(c2ccccc2)N2CCN(c3ccc(F)cc3)CC2)c1=O (centres undefined)	?	-13%	nt	nt	?	-5%
COc1cc(C(C2C(=O)CC(C)(C)CC2=O)C2C(=O)CC(C)(C)CC2=O)ccc1O	38%[0.501 µM]	nt	2	56µM*	nt	nt
CCOC(=O)c1cc(CC)sc1/N=C/c1c(O)ccc2ccccc12	4.5µM*	-12%	-34*	-19%	?	-7%
Cc1cc(C(=O)CSc2nc3ccc(Cl)cc3[nH]2)c(C)n1CC1CCCO1 (centres undefined)	45µM*	-12%	1	-1%	?	?
CC(C)(C)c1ccc(OCc2ccc(C(=O)N/N=C/c3ccc(O)c(O)c3)cc2)cc1	?	14%	-6	-8%	?	16µM*[quencher]
CCOc1ccc(NC(=O)CC2C(=O)N(c3cccc(C)c3)C(=O)N2CCC2=CCCCC2)cc1 (centres undefined)	0%[59 µM]	-15%	nt	nt	-13%	?
CC(=O)NC(=S)NNC(=O)CCc1ccccc1	8.9µM*	3%	3	?	12%	12%
O=C(c1cc(-c2ccc(Br)cc2)nc2ccccc12)N1CCN(c2ccccc2O)CC1	50µM*	nt	nt	nt	nt	nt
